An excerpt weighted towards active compounds, which were near 3% of everything screened.
CSC inhib: cancer stem cell inhibition; 300,000 tested, 1.1% active; cancer stem cell-like cells viability, luminescence; inhibition, % at 7.5 µM; AID 2717; in the data active = inhibition above about 75%; inconclusive = no clear call, values can overlap the other calls; tested in HMLE shEcad cells
KLF5 inhibitor: suppresses KLF5 promoter-driven expression | DLD-1 KLF5 promoter-luciferase reporter, luminescence | inhibition, % at 5 µM | 290,000 tested, 0.23% active | AID 1700;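 active = inhibition above a per-plate limit of that plate's mean compound inhibition plus 3 SD, cut at about 60% in these data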;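 note: higher means less KLF5 promoter-driven luciferase light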
SKKanGAS inh: SKKanGAS growth inhibition; S. pyogenes SKKanGAS, kanamycin growth, BacTiter-Glo, 6 h; 300,000 tested, 1.3% active; inhibition, % at 7.5 µM; AID 1662;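 active = mean replicate score, as percent of positive control median, at least 50; inconclusive = mean below 50 but one replicate at or above 50; inactive = mean and every replicate below 50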;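 note: strain carries kanamycin resistance gene driven by streptokinase promoter and grows in 40 µg/ml kanamycin; loss of luminescence reflects streptokinase promoter inhibition or plain growth inhibition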
IEC-6 cytotox: IEC-6 cytotoxicity, counter-screen for KLF5 inhibitors | luminescence viability | inhibition, % at 5 µM | 290,000 tested, 0.78% active | AID 1825; in the data active = inhibition above about 22%
aSyn 5UTR inh: 5' untranslated region of α-synuclein, MLPCN primary screen; alpha-synuclein 5'UTR reporter, inhibitor activity; inhibition, % (tested at 7.5 µM); 300,000 tested, 0.82% active; in the data active = inhibition above about 60%; inconclusive = no clear call, values can overlap the other calls;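 note: H4 neuroglioblastoma cells stably carrying SNCA 5'UTR luciferase fusion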
Large screens that a line does not name were inactive.

N#CCc1c(C#N)c(N)nc(Nc2ccccc2)c1C#N	none
CCNCCNC(=O)c1c(O)c2ccccc2n(CC)c1=O	none
Cc1nc(-c2ccc(C(=O)Nc3ccc(F)cc3)cc2)cs1	none (no result: SKKanGAS inh)
CC(=O)Nc1nc(C)c(-c2csc(Nc3cccc([N+](=O)[O-])c3)n2)s1	aSyn 5UTR inh 67
CCC(C)Nc1ccc(NC(C)CC)cc1 (stereo not given)	CSC inhib 82 (no result: KLF5 inhibitor, SKKanGAS inh, IEC-6 cytotox, aSyn 5UTR inh)
CC(SC1=NCCN1S(=O)(=O)c1ccccc1)c1ccccc1 (stereo not given)	none
O=C(c1cc2c(s1)CCCC2)N1CCN(CCO)CC1	none (no result: KLF5 inhibitor, SKKanGAS inh, IEC-6 cytotox, aSyn 5UTR inh)
C/C(=N\Nc1cc(-c2ccccc2)nc(-c2ccc(Br)cc2)n1)c1cccc(N)c1	none (no result: SKKanGAS inh)
CCC(C)NC(=O)c1ccc(N2CC3CC(C2)c2cccc(=O)n2C3)c(NC(=O)c2ccc(Br)o2)c1 (stereo not given)	none
C/C=C/COC(=O)c1[nH]c2c(c1C)C(=O)CC(c1ccc(N(C)C)cc1)C2 (stereo not given)	none (no result: CSC inhib)
Cc1ccc(S(=O)(=O)NCCc2cn3nc(C)c(C)nc3n2)cc1C	none
Cc1ccc(C(=O)Nc2ncc(Cc3ccc(F)cc3)s2)o1	CSC inhib 120, IEC-6 cytotox 45
O=C(CCc1ccccc1)NNc1cc(N2CCCCC2)nc(N2CCCCC2)n1	aSyn 5UTR inh 82
CCn1cc(C(=O)N2CCN(c3ccccc3F)CC2)c(=O)c2ccc(C)nc21	none
CCNC(=S)N1N=C2c3ccccc3CCC2C1c1ccc(F)cc1 (stereo not given)	CSC inhib 82
CC[n+]1c(/C=C/Nc2ccccc2)sc2ccccc21	none
COC(=O)c1cc(-c2c(-c3cc(OC)c(OC)c(OC)c3)noc2C)cc([N+](=O)[O-])c1	none
Cc1ccc(O)c(C(=O)CC(=O)c2ccc(Cl)cc2)c1	SKKanGAS inh 96
O=C(c1cc(-c2ccccc2)nc2ccccc12)N1CCN(c2ccccc2O)CC1	SKKanGAS inh 67
N#CC1=C(SCC(=O)c2ccc(Br)cc2)NC2=C(C(=O)CCC2)C1c1ccco1 (stereo not given)	CSC inhib 91 (no result: SKKanGAS inh, aSyn 5UTR inh)
CCC(CC)C(=O)Nc1nnc(S(=O)(=O)Nc2ccccc2C)s1	none
Cc1ccccc1OCC(=O)Nc1ccc(C(=O)Nc2ccccc2C(=O)O)cc1	SKKanGAS inh 59
COc1cc(/C=C2\SC(=S)N(CCC(=O)Nc3ccccc3)C2=O)cc(OC)c1OC	none
CC(=O)NC(C)c1cc(Cl)c2cccnc2c1O (stereo not given)	none (no result: KLF5 inhibitor, SKKanGAS inh, IEC-6 cytotox, aSyn 5UTR inh)
CC(C)c1ccc(/C=C2\SC(=O)N(CC(=O)NC3C=CS(=O)(=O)C3)C2=O)cc1 (stereo not given)	none
CC(C)C[C@H](CO)N(Cc1ccccc1)S(=O)(=O)N(Cc1ccccc1)[C@@H](CO)CC(C)C	CSC inhib 107 (no result: KLF5 inhibitor, SKKanGAS inh, IEC-6 cytotox, aSyn 5UTR inh)
Cc1ccc2oc(/N=C(\N)NC(=O)C(C)(C)C)nc2c1	aSyn 5UTR inh 96
CC1CCN(c2ccccc2NC(=O)c2ccc(Br)o2)CC1	SKKanGAS inh 88
OC(COCC(F)(F)C(F)(F)C(F)(F)C(F)F)Cn1c2ccc(Cl)cc2c2cc(Cl)ccc21 (stereo not given)	CSC inhib 116, SKKanGAS inh 110
Cc1ccc(C)c(CN2CCCN(Cc3cc(C)ccc3C)S2(=O)=O)c1	SKKanGAS inh 72 (no result: CSC inhib)
COc1ccc(OC)c(NC(=O)CN(c2ccc(C)cc2)S(=O)(=O)c2c(C)noc2C)c1	none
O=C(c1ccc(OCCN2CCCCC2)cc1)c1c(-c2ccc(O)cc2)sc2cc(O)ccc12	CSC inhib 85 (no result: KLF5 inhibitor, IEC-6 cytotox)
O=C(C1=C(O)C(=O)N(c2ccccc2)C1c1ccc([N+](=O)[O-])cc1)c1cccs1 (stereo not given)	SKKanGAS inh 59
N#Cc1c(NC(=S)NC(=O)C2CCCC2)sc2c1CCCCC2	SKKanGAS inh 76
N=C1SCC(=O)N1c1ncc(Cc2ccc(F)cc2)s1	SKKanGAS inh 74
COc1ccc(C2/C=C\CN(C(=O)c3ccccc3)CC(=O)N2Cc2ccc(F)cc2)cc1 (stereo not given)	SKKanGAS inh 68 (no result: KLF5 inhibitor, IEC-6 cytotox)
O=C(Oc1ccc(Cl)c2cccnc12)N1CCOCC1	none
FC(F)(F)Oc1ccc(NC(=S)Nc2ccc(OC(F)(F)F)cc2)cc1	SKKanGAS inh 72
CC1S/C(=N/N=C/c2cccs2)NC1=O (stereo not given)	none
CCC(CC)N1CCN(C(=O)c2cc(OC)c(OC)c(OC)c2)CC1	none
COc1ccc(Cl)cc1C(=O)OCC(=O)NCCNC(=O)COC(=O)c1cc(Cl)ccc1OC	none
Cc1ccc2c(CC(=O)NC3=NCCS3)coc2c1	none
O=C(NC(=S)NNC(=O)c1ccccc1[N+](=O)[O-])c1ccc(Br)cc1	SKKanGAS inh 63
COc1ccc(/C=C2\Sc3ccc(C(=O)N4CCc5ccccc5C4)cc3N(C)C2=O)cc1	SKKanGAS inh 103
O=C(COc1ccc2ccccc2c1)Nc1cccc(C(=O)Nc2ccccc2C(=O)O)c1	SKKanGAS inh 55
O=C(NNC(=O)c1ccccc1OCc1ccc(F)cc1)c1ccccc1O	SKKanGAS inh 93, aSyn 5UTR inh 68
Cc1nn(-c2ccccc2)c(C)c1/C=N/Nc1nc2ccccc2[nH]1	SKKanGAS inh 60
O=C1N=C(N2CCCC2)S/C1=C\C=C\c1ccccc1	none
Cc1ccc(Oc2c(C(N)=O)cc([N+](=O)[O-])cc2[N+](=O)[O-])cc1	CSC inhib active
O=C(Cc1cccs1)NNC(=S)NC(=O)c1ccccc1	SKKanGAS inh 56.4
Cc1cc(C)c2nc(-c3ccncc3)cc(C(=O)N3CCN(Cc4ccccc4Cl)CC3)c2c1	SKKanGAS inh 74
COc1ccc(N(CC(=O)Nc2cc(Cl)ccc2OC)S(=O)(=O)c2c(C)noc2C)cc1	aSyn 5UTR inh 71
N#Cc1nc(-c2ccc(F)cc2)oc1NCCCn1ccnc1	none
CC(=O)Nc1cccc(NC(=O)c2ccc(COc3ccccc3)cc2)c1	none (no result: CSC inhib)
CCS(=O)(=O)Nc1ccc(-c2cc(-c3ccccc3)c3cc(C)ccc3n2)cc1	CSC inhib 85, SKKanGAS inh 95
CCOc1ccc(CCNC(=O)c2nnc(CS(=O)(=O)c3ccccc3)o2)cc1OCC	none
COC(=O)c1ccc(Oc2nc3ccccc3n3c(C)nnc23)cc1	SKKanGAS inh 53 (no result: KLF5 inhibitor, IEC-6 cytotox)
Clc1ccc(CSc2nnc(-c3cccnc3)n2Cc2ccco2)c(Cl)c1	CSC inhib 86
CC(=O)N1N=C2c3ccccc3CCC2C1c1ccc(F)cc1 (stereo not given)	none
CC(NC(=O)COC(=O)c1ccc[nH]c1=O)c1ccccc1 (stereo not given)	none (no result: KLF5 inhibitor, SKKanGAS inh, IEC-6 cytotox, aSyn 5UTR inh)
COc1ccc(OCc2cccc(C(=O)Nc3ccc(CN4CCCCC4)cc3)c2)cc1	none
Cc1oc2c(c1C(=O)N1CCC(C)CC1)C(=O)c1ccccc1C2=O	CSC inhib inconclusive, aSyn 5UTR inh 83
Cc1ccc(CNS(=O)(=O)c2ccc(-c3cnc(C4CC4)o3)cc2)cc1	none
OCCC1CN(Cc2ccon2)CCN1CCc1ccccc1 (stereo not given)	none
Cc1ccc(C)n1-c1sc2c(c1C#N)CCC(C)C2 (stereo not given)	SKKanGAS inh 62 (no result: CSC inhib)
